Reference: the supplement of paper PMC6089552
Hit rate of the full screen: of about 3,200 compounds, about 300 (9.4%) showed activity. For the sample, actives were picked, then their nearest neighbours and some compounds at random.

System: A673/TR/shEF
Assay: cell viability (LOESS-normalised, relative to median of negative controls) (log2 ratio); higher = more viable cells (less compound effect), active = hit call of the paper (over 3 MAD below the median)
Conditions: treatment time: 72 h
Procedure, shortened: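 A673/TR/shEF Ewing sarcoma cells (1,500 per well, 384-well plates) were grown with or without doxycycline to induce EWS-FLI1 shRNA knockdown, starting 24 h before compounds. Library compounds at two or more concentrations, with DMSO controls, were added for three days. Cell viability was read by CellTiter-Glo luminescence on an Envision reader, then LOESS-corrected per plate, divided by the median of negative controls and log2-transformed. Hits were wells at least three median absolute deviations from the median of all screened wells.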

[1] = 0.103 µM, library screen: screen3, EWS-FLI1 expression: high (no doxycycline)
[2] = 0.103 µM, library screen: screen3, EWS-FLI1 expression: low (doxycycline-induced shRNA knockdown)
[3] = 0.308 µM, library screen: screen3, EWS-FLI1 expression: high (no doxycycline)
[4] = 0.308 µM, library screen: screen3, EWS-FLI1 expression: low (doxycycline-induced shRNA knockdown)
[5] = 0.926 µM, library screen: screen3, EWS-FLI1 expression: high (no doxycycline)
[6] = 0.926 µM, library screen: screen3, EWS-FLI1 expression: low (doxycycline-induced shRNA knockdown)
[7] = 2.8 µM, library screen: screen3, EWS-FLI1 expression: high (no doxycycline)
[8] = 2.8 µM, library screen: screen3, EWS-FLI1 expression: low (doxycycline-induced shRNA knockdown)
[9] = 8.3 µM, library screen: screen3, EWS-FLI1 expression: high (no doxycycline)
[10] = 8.3 µM, library screen: screen3, EWS-FLI1 expression: low (doxycycline-induced shRNA knockdown)
[11] = 25 µM, library screen: screen3, EWS-FLI1 expression: high (no doxycycline)
[12] = 25 µM, library screen: screen3, EWS-FLI1 expression: low (doxycycline-induced shRNA knockdown)
[13] = 0.25 µM, library screen: screen1, EWS-FLI1 expression: high (no doxycycline)
[14] = 0.25 µM, library screen: screen1, EWS-FLI1 expression: low (doxycycline-induced shRNA knockdown)
[15] = 2.5 µM, library screen: screen1, EWS-FLI1 expression: high (no doxycycline)
[16] = 2.5 µM, library screen: screen1, EWS-FLI1 expression: low (doxycycline-induced shRNA knockdown)
[17] = 0.25 µM, library screen: screen2, EWS-FLI1 expression: high (no doxycycline)
[18] = 0.25 µM, library screen: screen2, EWS-FLI1 expression: low (doxycycline-induced shRNA knockdown)
[19] = 2.5 µM, library screen: screen2, EWS-FLI1 expression: high (no doxycycline)
[20] = 2.5 µM, library screen: screen2, EWS-FLI1 expression: low (doxycycline-induced shRNA knockdown)

Measured: cell viability (log2)

COc1c(O)cc(C2Oc3c(c(O)cc(O)c3[C@H]3c4c(O)cc(O)cc4O[C@H](c4ccc(O)cc4)[C@@H]3O)C[C@H]2O)cc1O (some centres undefined)
inactive: [1] -0.000188 | [2] 0.0292 | [3] -0.0295 | [4] -0.00938 | [5] 0.0249 | [6] 0.0493 | [7] -0.0107 | [8] 0.0655 | [9] 0.0329 | [10] 0.11 | [11] 0.0402 | [12] 0.209

CN1CC[C@H](c2c(O)cc(O)c3c(=O)cc(-c4ccccc4Cl)oc23)[C@H](O)C1
active: [1] -0.182 | [3] -0.451 | [4] -0.231 | [5] -1.4 | [6] -1.66 | [7] -3.54 | [8] -2.88 | [9] -4.29 | [10] -4.28 | [11] -4.33 | [12] -4.3
inactive: [2] -0.0654

CC(=O)OC1CC[C@@]2(C)C(CC[C@]3(C)C2CCC2C4CC(C)(C)CCC4(C(=O)O)CC[C@]23C)C1(C)C (some centres undefined)
inactive: [13] 0.0992 | [14] 0.055 | [15] 0.145 | [16] 0.119

CC(=O)Oc1cc(OC(C)=O)c2c(c1)OC(c1ccc(OC(C)=O)c(OC(C)=O)c1)C(OC(C)=O)C2 (centres undefined)
inactive: [13] 0.1 | [14] 0.0336 | [15] 0.18 | [16] 0.104

CC(C)(O)[C@@H]1Cc2cc3ccc(=O)oc3cc2O1
inactive: [13] 0.0301 | [14] -0.0352 | [15] 0.107 | [16] 0.0444

COc1cccc(-c2cc(=O)c3ccccc3o2)c1N
0.278: [13]
inactive: 0.025 µM, library screen: screen1, EWS-FLI1 expression: high (no doxycycline) 0.268 | 0.025 µM, library screen: screen1, EWS-FLI1 expression: low (doxycycline-induced shRNA knockdown) -0.0228 | [14] -0.0268 | [17] 0.18 | [18] 0.11 | [16] 0.0789 | [19] 0.195 | [20] 0.139 | 25 µM, library screen: screen1, EWS-FLI1 expression: high (no doxycycline) -0.0514 | 25 µM, library screen: screen1, EWS-FLI1 expression: low (doxycycline-induced shRNA knockdown) 0.0727
active: [15] -0.37

COc1ccccc1-c1cc(=O)c2cccc(OC)c2o1
inactive: [13] 0.00414 | [14] -0.0253 | [15] 0.211 | [16] 0.0664

COc1ccccc1-c1cc(=O)c2c(OC)cccc2o1
inactive: [13] 0.121 | [14] -0.0186 | [15] 0.129 | [16] 0.0665

Cc1cc(OC(=O)c2c(C)cc(OC(=O)c3c(C)cc(O)cc3O)cc2O)cc(O)c1C(=O)O
inactive: [13] 0.154 | [14] 0.153 | [15] 0.0106 | [16] 0.113

CC[n+]1c(-c2ccccc2)c2cc(N)ccc2c2ccc(N)cc21
active: [15] -1.89
inactive: [13] 0.0617 | [14] 0.0391 | [16] -0.0126

NCCNC(=O)Cc1ccc(NC(=O)Cc2ccc(Nc3ncnc4c3ncn4C3OC(CO)C(O)C3O)cc2)cc1 (centres undefined)
inactive: [17] 0.211 | [18] 0.142 | [19] 0.0909 | [20] 0.0423

O=C1/C(=C\c2ccccc2F)SC(=S)N1CN1CCOCC1
inactive: [13] 0.128 | [14] 0.0809 | [15] 0.107 | [16] -0.00103

NCCCCCC(=O)O
inactive: [1] 0.214 | [2] 0.078 | [13] 0.0812 | [14] 0.00994 | [17] -0.00366 | [18] 0.09 | [3] 0.0847 | [4] 0.0858 | [5] 0.107 | [6] 0.0768 | [15] 0.144 | [16] 0.111 | [19] 0.0922 | [20] 0.111 | [7] 0.141 | [8] 0.0677 | [9] 0.085 | [10] 0.128 | [11] 0.0538 | [12] 0.145

O=C(O)CCCCCCCC(=O)O
active: [17] -0.13
inactive: [13] 0.000753 | [14] 0.0938 | [18] 0.0952 | [15] 0.149 | [16] 0.152 | [19] 0.0755 | [20] 0.0904

CC(=O)NCCCCCC(=O)O
inactive: [13] 0.0566 | [14] 0.106 | [15] 0.0136 | [16] 0.0704

NCCCC(=O)O
inactive: [13] 0.0628 | [14] 0.0888 | [17] 0.148 | [18] 0.12 | [15] 0.21 | [16] 0.0413 | [19] 0.0279 | [20] 0.142

CCCCCCCC/C=C\CCCCCCCC(=O)O
inactive: [17] 0.0706 | [18] 0.117 | [19] 0.0994 | [20] 0.08

NCCCCC(=O)O
inactive: [13] 0.172 | [14] 0.0951 | [18] 0.128 | [15] 0.237 | [16] 0.0298 | [19] 0.0908 | [20] 0.116
active: [17] -0.118
